In PubChem BioAssay (Tox21) one finds Potency data, which are given here for 40 molecules.

“And” between values parts separate entries of the source, which are not always exact repeats. Equal entries are not always repeated. Inconclusive results are not listed. Entries that show only a call come without a potency. More than one record can exist for a structure, and the calls need not agree. The source made the active and inactive calls. Calls come from the whole dose curve.
Potency is the fitted concentration of half-maximal effect.

Acetylcholinesterase (Homo sapiens), sequence (P22303 whole entry, looked up): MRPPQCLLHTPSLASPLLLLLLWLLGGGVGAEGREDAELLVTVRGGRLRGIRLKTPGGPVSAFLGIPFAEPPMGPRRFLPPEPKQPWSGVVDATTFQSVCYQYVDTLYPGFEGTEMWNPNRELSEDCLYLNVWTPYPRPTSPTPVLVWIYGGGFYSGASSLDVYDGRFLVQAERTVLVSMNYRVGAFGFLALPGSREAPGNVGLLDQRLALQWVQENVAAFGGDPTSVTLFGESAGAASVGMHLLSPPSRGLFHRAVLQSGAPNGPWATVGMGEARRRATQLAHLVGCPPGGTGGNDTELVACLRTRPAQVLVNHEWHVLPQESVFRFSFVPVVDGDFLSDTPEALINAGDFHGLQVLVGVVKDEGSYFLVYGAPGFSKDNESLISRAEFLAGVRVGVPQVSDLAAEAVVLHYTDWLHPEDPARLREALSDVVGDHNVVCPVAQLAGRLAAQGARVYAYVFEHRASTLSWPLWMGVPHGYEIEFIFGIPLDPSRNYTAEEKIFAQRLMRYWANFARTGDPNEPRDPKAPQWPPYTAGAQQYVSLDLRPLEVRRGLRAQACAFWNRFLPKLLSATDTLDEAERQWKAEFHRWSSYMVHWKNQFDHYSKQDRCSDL

In this assay the target is Acetylcholinesterase (Homo sapiens) (UniProt P22303). Briefly: Acetylcholinesterase (AChE) small molecule antagonists: colormetric cell-based qHTS assay (AID 1347395). Note: nearly all actives have a fitted effect of over 30% in size. The following applies: SH-SY5Y cells AChE activity, colorimetric (Ellman); series mostly up to 115 µM. From the text:
National Center for Advancing Translational Sciences [NCATS]
Division of Preclinical Innovation [DPI]
U.S. Environmental Protection Agency [EPA]
National Institutes of Environmental Health Sciences [NIEHS]
National Toxicology Program [NTP]
U.S. Food and Drug Administration [FDA]
Acetylcholinesterase (AChE) is the primary cholinesterase in the body that hydrolyzes a key neurotransmitter, acetylcholine. Inhibition of AChE activity can lead to neurotoxicity. The known inhibitors include organophosphorous pesticides (OP), chemical warfare agents, drugs, and various phytochemicals.
A homogenous cell-based assay using the Amplite Colormetric acetylcholinesterase assay kit (AAT Bioquest, Sunnyvale, CA) was used to evaluate the chemicals in the Tox21 10K library that inhibit AChE activity. The assay uses 5, 5-dithiobis-(2-nitrobenzoic acid) (DTNB) to quantify the thiocholine produced from the hydrolysis of acetylthiocholine by AChE from the SH-SY5Y cells.
Tox21 Assay Protocol Summary:
For the cell-based AChE assay, 2,000 SH-SY5Y cells in 4 uL/well were dispensed into black, clear-bottom 1536-well plates using a Multidrop Combi dispenser (Thermo Scientific, MA). The assay plates were incubated overnight at 37 C to allow cells to attach to the wells, followed by the transfer of 23 nL of compound or DMSO (vehicle control) by a Pintool Station (Wako Automation, CA). The plates were incubated for 30 min at 37 C and 5% CO2, followed by the addition of 4 uL of detection cocktail solution (DTNB, acetylthiocholine) into each well using a Flying Reagent Dispenser (Beckman Coulter, CA) and then 90 min incubation at 37 C.
Take `CNCC(O)c1ccc(O)cc1` (stereo not given): the Potency result was “inactive”.

As to `Cc1ccc(N=C=O)cc1N=C=O`, the Potency result is “inactive”. Consider `CNC(=O)O/N=C/C(C)(C)S(C)=O` (stereo not given), for which the Potency is 322 nM (active) and 354 nM (active). The value for `CCNc1nc(Cl)nc(NC(C)C)n1` was “inactive”; that for `O=[N+]([O-])c1ccc(Cl)cc1` was “inactive”. The value for `ClC(Cl)c1ccccc1` was “inactive”. The same measure for `Cc1cc(O)ccc1Cl`: “inactive”; for `C[C@H]1C(=O)O[C@@H]2CCN3CC=C(COC(=O)[C@](C)(O)[C@]1(C)O)[C@H]23`: “inactive”. On to `CCCCC(CC)C(=O)Cl` (stereo not given), for which the Potency result is “inactive”. On to `CCSC(=O)N1CCCCCC1`, for which the Potency entry was “inactive”.

Consider `C=C(C)C(=O)OCC(CC)CCCC` (stereo not given), for which the Potency entry was “inactive”. The same measure for `Cl[C@H]1OCCO[C@@H]1Cl`: “inactive”; for `Cc1cc(Cl)ccc1OC(C)C(=O)O` (stereo not given): “inactive”; for `CCOC(=O)CC(SP(=O)(OC)OC)C(=O)OCC` (stereo not given): 3.02 µM (active) and 3.56 µM (active).

Consider `OCc1ccco1`, for which the Potency result was “inactive”. The value for `Nc1ccc([As](=O)(O)O)cc1` was “inactive”; that for `Cc1cccc(C)c1N` was “inactive”. As to `OCC(O)CCl` (stereo not given), the Potency result was “inactive”. The same measure for `O=C(O)COc1ccccc1`: “inactive”; for `Cc1ccc(O)c(C)c1`: “inactive”; for `O=C(O)C1C(C(=O)O)C2(Cl)C(Cl)=C(Cl)C1(Cl)C2(Cl)Cl` (stereo not given): “inactive”.

In the case of `Cc1cccc(N)c1C`, the Potency result was “inactive”. The same measure for `O=C(O)CCCc1ccc(N(CCCl)CCCl)cc1`: “inactive”; for `Nc1cccc(Cl)c1`: “inactive”; for `C=CC(=O)OCCCCCC(C)C`: “inactive”. With `N#Cc1ccccn1`, the Potency entry was “inactive”. The same measure for `C=CC#N`: “inactive”; for `COc1nc(NC(C)C)nc(NC(C)C)n1`: “inactive”.

Regarding `CN(C)C(=O)C(c1ccccc1)c1ccccc1`, the Potency result was “inactive”. The same measure for `Clc1cnc(Oc2ccc(Oc3ncc(Cl)cc3Cl)cc2)c(Cl)c1`: “inactive”; for `CC(=O)C1CCOC1=O` (stereo not given): “inactive”. In the case of `CN(C)C(=O)Cl`, the Potency result was “inactive”. The same measure for `CCOP(=S)(OCC)Oc1cc(C)nc(C(C)C)n1`: 31.9 µM (active) and 71 µM (active) and inactive; for `CCOc1ccc(N)cc1`: “inactive”; for `c1ccc2c(c1)CCCC2`: “inactive”.

Consider `O=C(O)C(Br)Br`, for which the Potency entry is “inactive”. The value for `CSc1nnc(C(C)(C)C)c(=O)n1N` was “inactive”. The value for `CC(=O)/C=C/c1ccccc1` was “inactive”. Consider `COS(=O)(=O)OC`, for which the Potency entry was “inactive”. The value for `CC(C)c1cccc(C(C)C)c1O` was “inactive”.
